Laboratory results published in the supplement of paper PMC10338343.
± gives the standard deviation.

Each sequence was assayed on MILI (PIWIL2) piRISC loaded with piRNA #1 (26 nt) (assay: pre-steady-state target cleavage rate (min^-1); guide: piRNA #1 5'p-UGAGGUAGUAGGUUGUAUAGUAUCCA; MIWI and MILI are mouse PIWI proteins and EfPiwi is from a freshwater sponge; tags in brackets are library labels; higher = faster piRNA-guided slicing of the target). Settings: auxiliary factor: 500 nM mouse GTSF1.
In short: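 The method was Cleave-'n-Seq, in which uncleaved targets from a transcribed, DNA-blocked target RNA library were sequenced after exposure to active affinity-purified piRISC carrying one synthetic guide, with or without GTSF1 partner protein. Reactions contained 0.1 nM library, 1 nM piRISC and, where present, 500 nM GTSF1 in HEPES–potassium acetate buffer at 33 °C for 0–8 or 0–960 min. Reads were normalised to depth and to weakly complementary targets, three trials were pooled, and k3 was capped at 0.0001 min^-1. The pre-steady-state cleavage rate came from a burst-and-steady-state fit.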

Point of comparison: GGAGACCUAUCUAUACAACCUACUACGUGA, “pre-steady-state target cleavage rate” value 0.0608 ± 0.013. Against it:
- GGAGUGGAUACUAUUCAACCUACUUCCUCA — lower, 0.00253 ± 0.002
- GGAGACCUAUGAUUACAACCUACUACCAUCA — lower, 0.00378 ± 0.0028
- GGAGACCUAUGAAUACAACCUACUACAUCA — lower, 0.00323 ± 0.0026
- GGAGACCUAUGAACUACAACCUACUACCUCA — lower, 0.00389 ± 0.0029
- GGAGACCUAUCUAUUGAACCUACUACCUCA — within error, 0.0631 ± 0.011
- GGAGACCUAUGAAUACAACCUACUACCUA — lower, 0.00429 ± 0.0026
- GGAGACCUUAGUAUACUACCUACUACCUCA — higher, 0.0896 ± 0.012
- GGAGACCUUACUUUACAACCUACUAGCUCA — higher, 0.111 ± 0.02
- GGAGACCUAUCUAUACUACCUAGUACCUCA — lower, 0.0113 ± 0.0036
- GGAGACCUAUCUAUACAAGCUUCUACCUCA — lower, 0.0321 ± 0.0061
- GGAGACCUAUGAUUACAACAUACUACCUCA — lower, 0.00271 ± 0.0024
- GGAGUGGAUACUAUACAACCUGCUACCUCA — within error, 0.0658 ± 0.0067
- GGAGACCUAUCUAAACAUCCUACUACCUCA — higher, 0.116 ± 0.015
- GGAGACCUAUGUAUUCAAGCUACUACCUCA — higher, 0.109 ± 0.011
- GGAGACCUAUCUAUACAACCUACUUGCUCA — higher, 0.109 ± 0.023
- GGAGACCUAUGUAUACAACCUACUACGUCA — lower, 0.0197 ± 0.0037
- GGAGUCGAUACUAUAGAACCUACUACCUCA — within error, 0.0641 ± 0.0083
- GGAGACCUAACUAUAGAUCCUACUACCUCA — higher, 0.203 ± 0.026
- GGAGACCAUACUUUACAUCCUACUACCUCA — higher, 0.296 ± 0.029
- GGAGACCUAUGUAUAGAACCUACUACCUGA — lower, 0.00583 ± 0.0025
- GGAGACCUAACAAUACUACCUACUACCUCA — within error, 0.0399 ± 0.013
- GGAGACGAUACUAAUGAACCUACUACCUCA — within error, 0.0821 ± 0.011
- GGAGACCUAACUUUACAAGCUACUACCUCA — higher, 0.135 ± 0.025
